Source: the supplement of paper PMC6953052
± gives the standard deviation of the averaged measurements. Over roughly 1,700 compounds, “fraction of GFP-LC3-positive cells (≥5 vesicles/cell)” has its median near 0.058; the highest 2% begin near 0.59. The sample holds the highest values, similar compounds and a random draw of the others, so the mix is not that of the screen.

test system: CbCln3 +/+ GFP-LC3 cerebellar neuronal cells; assay: fraction of GFP-LC3-positive cells (≥5 vesicles/cell); higher = more autophagosome accumulation
How it was run: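 Wild-type or mutant CbCln3 cerebellar cells stably expressing GFP-LC3 (2 × 10^3/well, 384-well) received ~50 nL compound in DMSO by pin transfer, in duplicate, for 24 h at 33 °C. Hoechst 33342 and LysoTracker Red were added for the final 30 min before 3.2% PFA fixation and 10× imaging of three fields per well. CellProfiler counted GFP-LC3 vesicles per cell. The value is the fraction of cells with 5 or more vesicles, averaged over duplicates, with out-of-focus images excluded.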

Going from `CCOC(=O)C1=C(C)NC(=S)NC1c1cccc(O)c1` (configuration not stated) [Monastrol] to `CCCCOc1cc(C(=O)OCCN(CC)CC)ccc1N.Cl` [Benoxinate hydrochloride], the “fraction of GFP-LC3-positive cells” value falls from 0.199 to 0.0443.

First: CNC1(C)C2CCC(C2)C1(C)C.Cl (configuration not stated) [Mecamylamine hydrochloride]
Second: C=C(C)[C@@H]1CC[C@]2(C(=O)O)CC[C@]3(C)[C@H](CC[C@@H]4[C@@]5(C)CC[C@H](O)C(C)(C)[C@@H]5CC[C@]43C)[C@@H]12 [Betulinic acid]
The “fraction of GFP-LC3-positive cells” value of the first is higher: 0.093 for the first, 0.0607 for the second.

Compared with `CN(Cc1cnc2nc(N)nc(N)c2n1)c1ccc(C(=O)NC(CCC(=O)O)C(=O)O)cc1` (racemic) [Amethopterin (R,S)], `COc1ccc2cc(C(C)C(=O)O)ccc2c1` (configuration not stated) [Naproxen] is higher in “fraction of GFP-LC3-positive cells” value: 0.0411 for the first, 0.053 for the second.

Compared with `CC(=O)Oc1ccc(C(c2ccc(OC(C)=O)cc2)c2ccccn2)cc1` [Bisacodyl], `NC(=O)c1ccc(-c2nc(-c3ccc4c(c3)OCO4)c(-c3ccccn3)[nH]2)cc1` is lower in “fraction of GFP-LC3-positive cells” value: 0.0605 for the first, 0.0591 for the second.

Compared with `CC/C=C\C/C=C\C/C=C\C/C=C\CCCCC(=O)O` [6(Z), 9(Z), 12(Z), 15(Z)-Octadecatetraenoic acid], `CC/C=C\C/C=C\C/C=C\C/C=C\C/C=C\C/C=C\CCC(=O)O` is higher in “fraction of GFP-LC3-positive cells” value: 0.0591 for the first, 0.0655 for the second.

Compared with `CC(C(=O)O)c1ccc(-c2ccccc2)c(F)c1` (configuration not stated) [Flurbiprofen], `CS(=O)(=O)Nc1ccc([N+](=O)[O-])cc1Oc1ccccc1` [Nimesulide] is lower in “fraction of GFP-LC3-positive cells” value: 0.0432 for the first, 0.0281 for the second.

Compared with `Cl.O=C1CC2(CCCC2)CC(=O)N1CCCCN1CCN(c2ncccn2)CC1` [Buspirone hydrochloride], `O=C(CCCN1CCC(O)(c2ccc(Br)cc2)CC1)c1ccc(F)cc1` [Bromperidol] is higher in “fraction of GFP-LC3-positive cells” value: 0.0334 for the first, 0.0553 for the second.

First: CC(C)[N+]1(C)[C@@H]2CC[C@@H]1CC(OC(=O)C(CO)c1ccccc1)C2.[Br-] (some centres not stated) [Ipratropium bromide]
Second: C[N+]1(C)CCC(OC(=O)C(O)(c2ccccc2)C2CCCC2)C1.[Br-] (configuration not stated) [Glycopyrrolate]
The “fraction of GFP-LC3-positive cells” value of the first is higher: 0.0779 for the first, 0.0526 for the second.

Going from `CC[C@]12CCCN3CCc4c(n(c5ccccc45)[C@](O)(C(=O)OC)C1)[C@@H]32` [Epivincamine] to `CSc1ccc2c(c1)N(CCC1CCCCN1C)c1ccccc1S2.Cl` (configuration not stated) [Thioridazine hydrochloride], the “fraction of GFP-LC3-positive cells” value rises from 0.0608 to 0.103.

Compared with `CC(=O)N(CC(O)CN(C(C)=O)c1c(I)c(C(=O)NCC(O)CO)c(I)c(C(=O)NCC(O)CO)c1I)c1c(I)c(C(=O)NCC(O)CO)c(I)c(C(=O)NCC(O)CO)c1I` (configuration not stated) [Iodixanol], `CC(C)(C)NC[C@H](O)COc1nsnc1N1CCOCC1.O=C(O)/C=C\C(=O)O` [Timolol maleate salt] is higher in “fraction of GFP-LC3-positive cells” value: 0.0455 for the first, 0.0791 for the second.

First: CC(C)(C)C(=O)OCOC(=O)[C@@H]1N2C(=O)[C@@H](/N=C/N3CCCCCC3)[C@H]2SC1(C)C.Cl [Pivmecillinam hydrochloride]
Second: COc1cc(OC)c(C(=O)CCCN2CCCC2)c(OC)c1.Cl [Buflomedil hydrochloride]
The “fraction of GFP-LC3-positive cells” value of the first is higher: 0.0551 for the first, 0.0492 for the second.

Going from `CCCCC/C=C\C\C=C/C=C/C=C/[C@@H](O)[C@@H](O)CCCC(=O)O` to `CCCCC/C=C\C/C=C\CCCCCCCC(N)=O` [Linoleamide], the “fraction of GFP-LC3-positive cells” value falls from 0.0542 to 0.0419.

First: O=C(O)c1cccnc1 [Niacin]
Second: Cn1c([N+](=O)[O-])cnc1COC(N)=O [Ronidazole]
The “fraction of GFP-LC3-positive cells” value of the first is lower: 0.0475 for the first, 0.116 for the second.

Going from `CC/C=C\C/C=C\C/C=C\C/C=C\C/C=C\C/C=C\CCC(=O)O` [Docosahexaenoic acid (22:6 N-3)] to `CCCCC/C=C\C/C=C\CCCCCCCC(N)=O`, the “fraction of GFP-LC3-positive cells” value falls from 0.0787 to 0.0698.

Going from `CC/C=C\C/C=C\C/C=C\C/C=C\C/C=C\C/C=C\CCC(=O)O` [Docosahexaenoic acid (22:6 n-3)] to `CCCCCCCC(=O)OC[C@H](CO)OC(=O)CCCCCCC` [1,2-Dioctanoyl-SN-glycerol], the “fraction of GFP-LC3-positive cells” value falls from 0.0751 to 0.058.

First: C[C@@H]1C[C@H]2[C@@H]3CCC4=CC(=O)C=C[C@]4(C)[C@@]3(F)[C@@H](O)C[C@]2(C)[C@@]1(O)C(=O)CO [dexamethasone]
Second: O=c1[nH]c(=O)n([C@H]2C[C@H](O)[C@@H](CO)O2)cc1I [Idoxuridine]
The “fraction of GFP-LC3-positive cells” value of the first is lower: 0.0637 for the first, 0.122 for the second.

First: CCCCCCCC(=O)OC[C@H](CO)OC(=O)CCCCCCC
Second: C[N+](C)(C)CCCCCC[N+](C)(C)C.O.O.[Br-].[Br-] [Hexamethonium dibromide dihydrate]
The “fraction of GFP-LC3-positive cells” value of the first is higher: 0.0799 for the first, 0.0307 for the second.

Going from `Cl.c1ccc(CN(CC2=NCCN2)c2ccccc2)cc1` [Antazoline hydrochloride] to `CC(C)COCC(CN(Cc1ccccc1)c1ccccc1)N1CCCC1.Cl` (configuration not stated) [Bepridil hydrochloride], the “fraction of GFP-LC3-positive cells” value rises from 0.048 to 0.0674.

Going from `CC(C)COCC(CN(Cc1ccccc1)c1ccccc1)N1CCCC1` (configuration not stated) to `Nc1ccc(S(=O)(=O)Nc2ccnn2-c2ccccc2)cc1` [Sulfaphenazole], the “fraction of GFP-LC3-positive cells” value falls from 0.773 to 0.0807.

Compared with `NC[C@H]1O[C@H](OC2[C@@H](N)C[C@@H](N)[C@H](O)[C@H]2O[C@@H]2O[C@H](CO)[C@@H](O)[C@H]2O)[C@H](N)[C@@H](O)[C@@H]1O.O=S(=O)(O)O` (some centres not stated) [Ribostamycin sulfate salt], `Cl.NCc1ccc(S(N)(=O)=O)cc1` [Mafenide hydrochloride] is higher in “fraction of GFP-LC3-positive cells” value: 0.0446 for the first, 0.087 for the second.

`CC(C[N+](C)(C)C)OC(N)=O.[Cl-]` (configuration not stated) [Bethanechol chloride] and `O=S(=O)(NCCNC/C=C/c1ccc(Br)cc1)c1cccc2cnccc12` are within error of each other in “fraction of GFP-LC3-positive cells” value: 0.0276 for the first, 0.0303 ± 0.022 for the second.
